# Results from PubChem BioAssay AID2384 (Southern Research Specialized Biocontainment Screening …, 2010).
# About 1,100 (48%) of roughly 2,300 compounds were called active. So high a share suggests a set chosen from earlier hits. The list shows a part of the results. Measured potencies and affinities stand elsewhere. A number with no mark means an inactive call. No rule for the calls is given here.
# Assay: inhibitors in S. typhi counter-screen strain, dose response, counter-screen for PhoP regulon inhibitor project, fluorescence, 4 h (AID 2384)
# Conditions: S. typhi GFP reporter counter-screen; series mostly up to 150 µM; inhibition: at the top concentration
row,Compound,inhibition
1,Cc1ccc(CNC(=O)CCC(=O)Nc2nnc(C)s2)cc1,-21.4%
2,COc1ccc(CC(=O)Nc2ncc([N+](=O)[O-])s2)cc1OC,20.6%
3,O=C(Nc1ccc(N2CCOCC2)cc1)c1ccc(S(=O)(=O)NCc2ccco2)cc1,3.82%
4,O=C(NCc1ccccn1)c1nc(Cn2ccc([N+](=O)[O-])n2)no1,-7.25%
5,CC(C)NC(=O)Nc1ccc(Br)cc1Cl,2.32%
6,CCC1Oc2ccc(C)cc2N(CC(=O)NCC2COc3ccccc3O2)C1=O (stereo not given),-30.8%
7,CCS(=O)(=O)N1CCN(C(=O)c2ccco2)CC1,4.55%
8,CSCCC(NC(=O)c1ccc(Br)cc1)C(=O)O (stereo not given),8.59%
9,CCCCOc1ccc(OCCNC(=O)c2ccco2)cc1,33%
10,CCOc1ccc(NC(=O)c2ccc(N)cc2)cc1,35%
11,CCCN(CCC)CC(=O)Nc1cccc2c1OCO2,36.9%
12,Cc1nc2ccccn2c1/C(O)=C1\C(=O)C(=O)N(CCN2CCOCC2)C1c1cccnc1 (stereo not given),-27.4%
13,COc1cccc(C(=O)N(CN2CCCC2=O)c2cc(C)on2)c1,-17.4%
14,CCCCCCC(=O)N(O)C1CC(=O)N(Cc2ccccc2)C1=O (stereo not given),-30.3%
15,COc1cc(C)nc(N2CCCC(C(=O)NCC(C)C)C2)n1 (stereo not given),-1.6%
16,CCN1C(=O)NC(c2ccccc2)C1=O (stereo not given),-13.8%
17,O=C(Cn1cc(/C=C\[N+](=O)[O-])c2ccccc21)Nc1ccccc1,-16.3%
18,O=C(Cn1cnc2cc([N+](=O)[O-])ccc2c1=O)Nc1ccccc1Cl,-23.5%
19,O=[N+]([O-])c1ccc(CN2CCSCC2)cc1,0.59%
20,CCOc1ccc2ccccc2c1C(=O)N[C@@H]1C(=O)N2[C@@H]1SC(C)(C)[C@@H]2C(=O)O,-8.71%
21,O=C(CN(CCc1ccccc1)C(=O)CNS(=O)(=O)c1ccc(F)cc1)NCC1CCCO1 (stereo not given),-12.6%
22,CCOc1cc(C2NC(=O)N(C)C(C)=C2[N+](=O)[O-])ccc1OC(C)=O (stereo not given),14.6%
23,O=C(c1ccccc1F)N1C(=O)c2cccc3cccc1c23,-21.7%
24,COc1ccccc1/C=N/N1C(=O)c2cccc3cccc(c23)C1=O,5.18%
25,COCc1[nH]nc2c1C(c1ccc(OC)cc1)C(C#N)=C(N)O2 (stereo not given),16.7%
26,Cn1c(C(O)c2ccccc2F)nc(Cl)c1Cl (stereo not given),-1.03%
27,Cc1cc(Br)cc2cn[nH]c12,-15.8%
28,CC(C)c1c(O)nc(SCC(=O)N2CCOCC2)[nH]c1=O,5.37%

row,Compound,inhibition
1,Cc1cc(C(=O)Cn2cncn2)c(C)n1CCc1ccc(F)cc1,8.14%
2,CC(C)(C)SCCNC(=O)c1ccccc1,25.1%
3,O=C1C2=C(Nc3ccccc3SC2c2ccco2)c2ccccc21 (stereo not given),19.7%
4,Brc1ccc2nc(-c3c[nH]c4ccccc34)cn2c1,37.6%
5,c1csc(-n2nc3ccccc3n2)c1,-0.06%
6,CCNC(=S)Nc1cc(-c2ccc(Cl)cc2)[nH]n1,6.86%
7,O=S(=O)(Nc1ncccn1)c1ccc(NC(=S)Nc2ccccc2Cl)cc1,-30.6%
8,Cc1ccc(CCNC(=O)c2cc(S(=O)(=O)N3CCCCC3)c[nH]2)cc1,-18.9%
9,O=C(N/N=C/c1c(Cl)nc2ccccn2c1=O)c1cccnc1,18.8%
10,O=c1c2ccccc2nc(COc2ccccc2)n1/N=C/c1ccc(O)cc1O,18%
11,COc1nnc(-c2ccc(N3CCOCC3)c(NC(=O)c3ccc(C)cc3)c2)c2ccccc12,18.7%
12,CC(C)(C)NC(=O)NC(=O)COC(=O)CCC1CCCC1,2.02%
13,COc1ccc(OC)c(CCNC(=O)CS(=O)(=O)Cc2nc(-c3ccccc3C)oc2C)c1,-14.6%
14,COc1nccnc1NS(=O)(=O)c1ccc(N=Cc2c(C)[nH]n(-c3ccc(C)c(C)c3)c2=O)cc1,-9.46%
15,COc1ccc(NC(=O)c2cc(Br)c(Br)s2)cn1,36.2%
16,COc1cc2[nH]c(=S)n(CC3CCCO3)c(=O)c2cc1OC (stereo not given),-6.65%
17,Cc1cc([N+](=O)[O-])nn1CC(=O)Nc1cccc2nonc12,22.1%
18,CN1CCN(c2ccccc2NC(=O)c2cc3c(s2)-c2ccccc2OC3)CC1,-9.06%
19,COc1ccc(C)cc1S(=O)(=O)N1CCCC(C(=O)NCC2CCCO2)C1 (stereo not given),4.17%
20,Cc1cc2oc(C(=O)NCc3ccncc3)c(C)c2cc1C,-11%
21,COc1ccc(NC(=O)COC(=O)c2ccc([N+](=O)[O-])o2)cc1Cl,15.3%
22,O=C(Nc1ccc(N2CCOCC2)c(Cl)c1)c1ccccc1F,13.2%
23,C/C(Cn1nnc([N+](=O)[O-])n1)=N\NC(=O)c1ccccc1,-28.4%
24,O=C(Nc1ccc(Cc2ccncc2)cc1)c1cccs1,24.9%
25,Cc1onc(C(=O)/C=C/N(C)C)c1C(=O)Nc1nccs1,2.19%
26,Cc1cc(C)c2c(=O)[nH]c(SCC(=O)N3CCCCC3)nc2n1,-2.83%
27,COc1ccc(C2C(C(=O)N3CCC4(CC3)OCCO4)CC(=O)N2c2ccc(OC)cc2)cc1 (stereo not given),-5.55%
